Data published in PubChem BioAssay (NCI).
The panel holds about 83,000 compounds, 20% with a hit somewhere; the sample as a whole holds those more often.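 Each cell line was grown in a 96-well plate and treated with one concentration of compound for 48 hours. Values below 10 were considered active.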 Active and inactive are the calls of the source.

Key:
Test in all cases: NCI-60 one-dose screen, 48 h (100 = growth as untreated, 0 = no growth, -100 = all killed)
Settings in all cases: 10 µM unless noted
NCI-H23 lung = test system: NCI-H23 lung
NCI-H226 lung = test system: NCI-H226 lung
NCI-H322M lung = test system: NCI-H322M lung
HOP-62 NSCLC = test system: HOP-62 NSCLC
NCI-H460 lung = test system: NCI-H460 lung
HOP-92 NSCLC = test system: HOP-92 NSCLC
NCI-H522 lung = test system: NCI-H522 lung
A549/ATCC NSCLC = test system: A549/ATCC NSCLC
786-0 renal = test system: 786-0 renal
COLO 205 colon = test system: COLO 205 colon

Measured: growth

O=[N+]([O-])c1ccc(Oc2nc(Nc3ccc(O[C@H]4CO[C@H]5[C@@H]4OC[C@@H]5O)c(Cl)c3)ncc2F)c(Cl)c1
active: HOP-92 NSCLC -7.77% | NCI-H522 lung 8.06%
inactive: NCI-H23 lung 25.7% | NCI-H226 lung 19.5% | NCI-H322M lung 29.9% | HOP-62 NSCLC 23.2% | NCI-H460 lung 22.7% | A549/ATCC NSCLC 40% | 786-0 renal 21.4% | COLO 205 colon 33.3%

NCCCNc1nc2ccccc2c2c(=O)c3cc(C(F)(F)F)ccc3sc12
active: NCI-H460 lung -69.7% | NCI-H522 lung -3.15% | A549/ATCC NSCLC -16.6% | COLO 205 colon -41.4%
inactive: NCI-H23 lung 49.6% | NCI-H226 lung 86.8% | NCI-H322M lung 56.8% | HOP-62 NSCLC 52.7% | HOP-92 NSCLC 32.6% | 786-0 renal 61.1%

Cc1cccc2c1S/C(=C/c1ccc([N+](=O)[O-])cc1)C2=O
inactive: NCI-H23 lung 91.3% | NCI-H226 lung 86.6% | NCI-H322M lung 96.3% | HOP-62 NSCLC 92.5% | NCI-H460 lung 106% | HOP-92 NSCLC 105% | NCI-H522 lung 93.1% | A549/ATCC NSCLC 106% | 786-0 renal 106% | COLO 205 colon 114%

COc1ccc(/C=C(/C#N)n2nnc3cccc(F)c32)cc1
active: NCI-H460 lung 4.61% | HOP-92 NSCLC -2.46% | NCI-H522 lung -24.6% | COLO 205 colon 1.85%
inactive: NCI-H23 lung 14.6% | NCI-H226 lung 60.4% | NCI-H322M lung 25.2% | HOP-62 NSCLC 38.1% | A549/ATCC NSCLC 37% | 786-0 renal 10.6%

O=C1c2cccc3cccc(c23)C(=O)N1Nc1nc(NC2CCCCC2)nc(N2CCOCC2)n1
inactive: NCI-H23 lung 95.4% | NCI-H226 lung 98% | NCI-H322M lung 93.4% | HOP-62 NSCLC 91.3% | NCI-H460 lung 102% | HOP-92 NSCLC 86.3% | NCI-H522 lung 93.5% | A549/ATCC NSCLC 95% | 786-0 renal 104% | COLO 205 colon 107%

c1cc2nc(-c3cn[nH]c3)c3c(c2cc1-c1cn[nH]c1)C1CCC3C1 (stereo not given)
inactive: NCI-H23 lung 53% | NCI-H226 lung 39.5% | NCI-H322M lung 75% | HOP-62 NSCLC 47.8% | NCI-H460 lung 54% | HOP-92 NSCLC 28% | NCI-H522 lung 75.1% | A549/ATCC NSCLC 74% | 786-0 renal 81.5% | COLO 205 colon 90.5%

O=C1c2cccc3cccc(c23)C(=O)N1Nc1nc(N2CCOCC2)nc(N2CCN(c3ccccc3)CC2)n1
active: HOP-92 NSCLC 7.52% | COLO 205 colon 3.51%
inactive: NCI-H23 lung 64% | NCI-H226 lung 57.5% | NCI-H322M lung 65.5% | HOP-62 NSCLC 46.3% | NCI-H460 lung 28.8% | NCI-H522 lung 29.9% | A549/ATCC NSCLC 53.1% | 786-0 renal 65.6%

CCOc1c(B(O)O)cccc1-c1nc2ccc3[nH]ncc3c2c2c1CCCC2
inactive: NCI-H23 lung 60.1% | NCI-H226 lung 54.3% | NCI-H322M lung 109% | HOP-62 NSCLC 48.3% | NCI-H460 lung 42.1% | HOP-92 NSCLC 33.5% | NCI-H522 lung 55.2% | A549/ATCC NSCLC 64.5% | 786-0 renal 47.7% | COLO 205 colon 48.6%

COc1ccc(C(=O)N=Nc2c(O)n(C)c3ccccc23)cc1
inactive: NCI-H23 lung 85.3% | NCI-H226 lung 91.1% | NCI-H322M lung 94.4% | HOP-62 NSCLC 97.6% | NCI-H460 lung 94% | HOP-92 NSCLC 86.1% | NCI-H522 lung 91.5% | A549/ATCC NSCLC 105% | 786-0 renal 106% | COLO 205 colon 106%

COc1ccc(-c2nnc(COc3ccc(Cl)cc3Cl)o2)cc1OC
active: HOP-62 NSCLC -1.03% | NCI-H460 lung -4.77% | HOP-92 NSCLC -32.4% | A549/ATCC NSCLC 9.7% | 786-0 renal -70.8%
inactive: NCI-H23 lung 56.3% | NCI-H226 lung 32.8% | NCI-H322M lung 16.8% | NCI-H522 lung 19.4% | COLO 205 colon 58.5%

NCCOc1ncccc1/C=C1\C2C=CC=CC2C2C=CC(F)=CC12 (stereo not given)
active: NCI-H23 lung 2.79% | NCI-H226 lung -26.2% | NCI-H460 lung -22% | A549/ATCC NSCLC -56.5% | 786-0 renal 1.24%
inactive: NCI-H322M lung 64.5% | HOP-62 NSCLC 10.5% | HOP-92 NSCLC 28.9% | NCI-H522 lung 47.8% | COLO 205 colon 27.2%

O=c1cc(SCc2ccccc2)nc[nH]1
inactive: NCI-H23 lung 108% | NCI-H226 lung 104% | NCI-H322M lung 105% | HOP-62 NSCLC 91.1% | NCI-H460 lung 112% | HOP-92 NSCLC 100% | NCI-H522 lung 116% | A549/ATCC NSCLC 103% | 786-0 renal 95% | COLO 205 colon 133%

O=C1CN(CCN2CC(=O)N(Cc3ccccc3)C(=O)C2)CC(=O)N1Cc1ccccc1
inactive: NCI-H23 lung 97.7% | NCI-H226 lung 107% | NCI-H322M lung 104% | HOP-62 NSCLC 91.2% | NCI-H460 lung 100% | HOP-92 NSCLC 85% | NCI-H522 lung 98.8% | A549/ATCC NSCLC 102% | 786-0 renal 110% | COLO 205 colon 109%

COc1ccc(-c2[nH]c3ccc(OC)cc3c2/C=C(\C#N)S(=O)(=O)c2ccccc2)cc1
active: NCI-H460 lung 4.64% | COLO 205 colon -43.4%
inactive: NCI-H23 lung 24.9% | NCI-H226 lung 72.3% | NCI-H322M lung 53.5% | HOP-62 NSCLC 69.1% | HOP-92 NSCLC 29.2% | NCI-H522 lung 34.5% | A549/ATCC NSCLC 23.5% | 786-0 renal 27.8%

NC(=O)Nc1ccc2ncnc(Nc3ccc(Cl)cc3)c2c1
inactive: NCI-H23 lung 100% | NCI-H226 lung 99.8% | NCI-H322M lung 18% | HOP-62 NSCLC 86.2% | NCI-H460 lung 87.9% | HOP-92 NSCLC 74.2% | NCI-H522 lung 66.2% | A549/ATCC NSCLC 72.5% | 786-0 renal 85.9% | COLO 205 colon 101%

COc1cc(/C=C/c2ccccc2)cc(OC)c1
inactive: NCI-H23 lung 86.6% | NCI-H226 lung 92% | NCI-H322M lung 114% | HOP-62 NSCLC 108% | NCI-H460 lung 106% | HOP-92 NSCLC 69.9% | NCI-H522 lung 84.1% | A549/ATCC NSCLC 95.4% | 786-0 renal 97.9% | COLO 205 colon 114%

CC(C)(C)NC(=O)C(OC(=O)c1cccc(Cl)c1)c1ccc(Cl)cc1 (stereo not given)
inactive: NCI-H23 lung 101% | NCI-H226 lung 94.9% | NCI-H322M lung 98% | HOP-62 NSCLC 80.9% | NCI-H460 lung 106% | HOP-92 NSCLC 93.8% | NCI-H522 lung 71.1% | A549/ATCC NSCLC 90.9% | 786-0 renal 99.2% | COLO 205 colon 103%

CCCCC[C@H](O)C/C=C1/C(=O)C=C[C@@H]1C/C=C\CCCC(=O)OC
inactive: NCI-H23 lung 67.9% | NCI-H226 lung 70.4% | NCI-H322M lung 79.7% | HOP-62 NSCLC 34% | NCI-H460 lung 46.8% | HOP-92 NSCLC 108% | NCI-H522 lung 30.4% | A549/ATCC NSCLC 72% | 786-0 renal 44% | COLO 205 colon 62.8%

COc1ccn2c(C(C)=O)cc(C(=O)c3ccc4c(c3)Sc3ccccc3N4)c2c1
active: NCI-H460 lung 4.07% | NCI-H522 lung -21.5% | COLO 205 colon -41%
inactive: NCI-H23 lung 28.3% | NCI-H226 lung 26% | NCI-H322M lung 42.8% | HOP-62 NSCLC 20.2% | HOP-92 NSCLC 31.2% | A549/ATCC NSCLC 10.5% | 786-0 renal 10.7%

O=C1/C(=C/c2ccccc2[N+](=O)[O-])Oc2ccc(O)c(O)c21
inactive: NCI-H23 lung 33.5% | NCI-H226 lung 83.3% | NCI-H322M lung 81% | HOP-62 NSCLC 71.3% | NCI-H460 lung 60.6% | HOP-92 NSCLC 76.6% | A549/ATCC NSCLC 72.3% | 786-0 renal 47.2% | COLO 205 colon 57.7%
active: NCI-H522 lung -18%

COc1ccc(-c2[nH]ncc2-c2cc3c(c(OC)c2)OCC(=O)N3)cc1
inactive: NCI-H23 lung 30% | NCI-H226 lung 61.8% | NCI-H322M lung 43% | HOP-62 NSCLC 27.2% | HOP-92 NSCLC 63% | A549/ATCC NSCLC 35.2% | 786-0 renal 27%
active: NCI-H460 lung 5.89% | NCI-H522 lung -47.2% | COLO 205 colon -24.9%

O=C(O)CCC/C=C\C[C@H]1C=CC(=O)/C1=C/C[C@@H](O)CCc1cccc(C(F)(F)F)c1
active: NCI-H23 lung -22.1% | NCI-H226 lung -39.5% | HOP-62 NSCLC -31.9% | NCI-H460 lung -65.1% | HOP-92 NSCLC -20.6% | NCI-H522 lung -62.7% | A549/ATCC NSCLC -7.82% | 786-0 renal -31.3% | COLO 205 colon -38.1%
inactive: NCI-H322M lung 11.3%

COc1nc2ccc(C)cc2cc1-c1nc2c(cnn2-c2ccc(Br)cc2)c(=O)[nH]1
inactive: NCI-H23 lung 44.9% | NCI-H226 lung 57.5% | NCI-H322M lung 72.7% | HOP-62 NSCLC 45.5% | NCI-H460 lung 27.1% | HOP-92 NSCLC 51.6% | A549/ATCC NSCLC 57.7% | 786-0 renal 41.5% | COLO 205 colon 74.2%
active: NCI-H522 lung 3.48%

COc1cccc2c(=O)c3c(sc12)c(N1CCNCC1)nc1ccccc13
inactive: NCI-H23 lung 77.3% | NCI-H226 lung 88.2% | NCI-H322M lung 92.8% | HOP-62 NSCLC 81% | HOP-92 NSCLC 51.7% | NCI-H522 lung 77.2% | A549/ATCC NSCLC 48.6% | 786-0 renal 78.9% | COLO 205 colon 30.9%
active: NCI-H460 lung -55.1%

CN1CCN(Cc2ccc(NC(=O)c3cncc(C#Cc4cnccc4C#N)c3)cc2C(F)(F)F)CC1
inactive: NCI-H23 lung 49.2% | NCI-H226 lung 40.4% | NCI-H322M lung 99.4% | HOP-62 NSCLC 76.8% | NCI-H460 lung 59.2% | HOP-92 NSCLC 36% | NCI-H522 lung 66.7% | A549/ATCC NSCLC 90.4% | 786-0 renal 101% | COLO 205 colon 24.6%

CCOC(=O)CCN(C(=O)Nc1ccccc1)C1CCCCC1
inactive: NCI-H23 lung 102% | NCI-H226 lung 115% | NCI-H322M lung 110% | HOP-62 NSCLC 86.8% | NCI-H460 lung 102% | HOP-92 NSCLC 111% | NCI-H522 lung 99.2% | A549/ATCC NSCLC 132% | 786-0 renal 91.5% | COLO 205 colon 139%

COc1cc(CNS(=O)(=O)c2ccc(C)cc2)ccc1OCc1cn(-c2ccccc2)nn1
inactive: NCI-H23 lung 83% | NCI-H226 lung 81.5% | NCI-H322M lung 92.8% | HOP-62 NSCLC 97% | NCI-H460 lung 97.1% | HOP-92 NSCLC 68.4% | NCI-H522 lung 76.5% | A549/ATCC NSCLC 90.7% | 786-0 renal 95.2% | COLO 205 colon 108%
